Test [1] can be described thus: Quantitative High-Throughput drug screen in 47 multiple myeloma cell lines against the NCATS MIPE library collection: OCIMY1_PLB cell viability assay (AID 1918979). Further: nearly all actives have a fitted effect of over 35% in size. The procedure, abridged: (§1)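 ATP-based luminescence (CellTiter-Glo, 5 min RT incubation) quantified surviving cells following two days' treatment with MIPE 4.0 agents at 37 °C, 5% CO2.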
Test [2] is described as follows: Quantitative High-Throughput drug screen in 47 multiple myeloma cell lines against the NCATS MIPE library collection: KMS28PE_JCRB cell viability assay (AID 1918983). Further: nearly all actives have a fitted effect of over 35% in size. Put shortly:
as §1

Test [3] is described as follows: Quantitative High-Throughput drug screen in 47 multiple myeloma cell lines against the NCATS MIPE library collection: LP1_DSMZ cell viability assay (AID 1918982). Further: nearly all actives have a fitted effect of over 35% in size. The procedure, abridged: as §1
A short description of test [4]: Quantitative High-Throughput drug screen in 47 multiple myeloma cell lines against the NCATS MIPE library collection: OCIMY7_PLB cell viability assay (AID 1918987). Further: nearly all actives have a fitted effect of over 65% in size. The note with it: OCI-MY7 myeloma viability, CellTiter-Glo ATP, 48 h; viability (% of DMSO): at 45.8 µM (top of the series). Put shortly:
as §1
On the technique in general: In ATP-based viability assays light output follows the ATP content of the culture.

The nature of test [5]: Quantitative High-Throughput drug screen in 47 multiple myeloma cell lines against the NCATS MIPE library collection: L363_DSMZ cell viability assay (AID 1918984). Further: nearly all actives have a fitted effect of over 40% in size. The note with it: L363 myeloma viability, CellTiter-Glo ATP luminescence, 48 h; viability (% of control): at 45.8 µM (top of the series). Put shortly: as §1
The nature of test [6]: Quantitative High-Throughput drug screen in 47 multiple myeloma cell lines against the NCATS MIPE library collection: KMS34_JCRB cell viability assay (AID 1918985). Further: nearly all actives have a fitted effect of over 40% in size. The procedure, abridged:
as §1

Test [7] can be described thus: Quantitative High-Throughput drug screen in 47 multiple myeloma cell lines against the NCATS MIPE library collection: OCIMY5_PLB cell viability assay (AID 1918988). Further: nearly all actives have a fitted effect of over 65% in size. The procedure, abridged: as §1
Test [8] is described as follows: Quantitative High-Throughput drug screen in 47 multiple myeloma cell lines against the NCATS MIPE library collection: OPM1_PLB cell viability assay (AID 1918989). Further: nearly all actives have a fitted effect of over 40% in size. The procedure, abridged:
as §1

Test [9] can be described thus: Quantitative High-Throughput drug screen in 47 multiple myeloma cell lines against the NCATS MIPE library collection: MM1S_ATCC cell viability assay (AID 1918980). Further: nearly all actives have a fitted effect of over 45% in size. Put shortly:
as §1

The nature of test [10]: Quantitative High-Throughput drug screen in 47 multiple myeloma cell lines against the NCATS MIPE library collection: MM1R_ATCC cell viability assay (AID 1918981). Further: nearly all actives have a fitted effect of over 35% in size. The procedure, abridged:
as §1

Results filed as inconclusive are left out. Active and inactive are the calls of the source. The call rests on the fitted dose curve; in most records, active means well fitted cell-killing curve with a large enough effect; inconclusive means small, poorly fitted or top-dose-only effect, or effect the other way; inactive means no such curve, though single readings can be large or run the other way.
Potency means the concentration at half of the fitted maximal effect.

On to `N#Cc1ccc(Oc2ccc3c(c2)COB3O)cc1`, for which the Potency result in test [1] and in [2] was “inactive” in each case.

Regarding `N#Cc1c(N(CC(=O)O)CC(=O)O)sc(C(=O)O)c1CC(=O)O`, the Potency entry in test [1], in [3] and in [2] was “inactive” each time. Besides, the Potency in test [4] was 8.33 µM (active).

As for `C[C@@]1(c2cc(-c3cncnc3)c(F)cc2F)CCSC(N)=N1`, the Potency result in [1] and in test [6] was “inactive” each time. Moreover, the Potency in test [5] was 1.48 µM (active).

In the case of `CC(C)[C@H](O)C(=O)N[C@@H](C)C(=O)N[C@@H]1C(=O)N(C)CCc2ccccc21`, the Potency result in test [1], in test [3], in [5], in [6], in [7] and in [8] was “inactive” each time.

With `O=S(=O)(NCCNCC=Cc1ccc(Br)cc1)c1cccc2cnccc12`, the Potency was 3.72 µM (active) in [9]; 20.9 µM (active) in test [10]; 7.43 µM (active) in test [3]; 18.7 µM (active) in [2]; 2.96 µM (active) in test [5]; 23.5 µM (active) in test [4]. Further, the figures for the Potency in [7] and in test [8] were 14.8 µM (active) and 8.33 µM (active), respectively.

As for `CN(C)CCN(C)C(=O)c1ccc(NC(=O)Nc2ccc(-c3nc(N4CCOCC4)c4ccn(CC(F)(F)F)c4n3)cc2)cc1`, the Potency in test [9] was 0.0526 µM (active); in test [10], 0.105 µM (active); in [3], 0.166 µM (active); in test [2], 0.0469 µM (active); in test [6], 0.372 µM (active); in [4] it was 3.32 µM (active). Also, the Potency in test [7] is 0.418 µM (active); in [8], 0.0093 µM (active).

On to `O=C1C(CCC(O)c2ccc(F)cc2)C(c2ccc(O)cc2)N1c1ccc(F)cc1` (stereo not drawn), for which the Potency entry in test [1], in [3], in [2], in test [5], in test [6] and in test [4] was “inactive” in each case. The Potency result in test [8] is “inactive”.

Take `CO[C@H]1/C=C\O[C@@]2(C)Oc3c(C)c(O)c4c(O)c(c5c(nc6cc(C)ccn65)c4c3C2=O)NC(=O)C(C)=CC=C[C@H](C)[C@H](O)[C@@H](C)[C@@H](O)[C@@H](C)[C@H](OC(C)=O)[C@H]1C`: the Potency entry in test [1] and in test [3] was “inactive” each time. For the same compound, the Potency was 20.9 µM (active) in test [5] and 16.6 µM (active) in [7].

For the compound `CN(C)CCCNC(=O)c1ccc(-c2cc(O)c3ncccc3c2)cc1`, the Potency was 20.9 µM (active) in test [9]; 20.9 µM (active) in test [10]; 8.33 µM (active) in test [3]; 9.35 µM (active) in test [2]; 20.9 µM (active) in [5]; 20.9 µM (active) in test [7]. In [8], the Potency was 16.6 µM (active).

As to `Fc1ccc(C(c2ccc(F)cc2)N2CCN(CC=Cc3ccccc3)CC2)cc1`, the Potency entry in test [1], in test [2], in [5], in test [6] and in [8] was “inactive” throughout. The Potency is 13.2 µM (active) in [4] and 14.8 µM (active) in test [7].

`Cn1cnc(-c2cc3nccc(Oc4ccc(NC(=S)NC(=O)Cc5ccccc5)cc4F)c3s2)c1`: the Potency result in test [1] is “inactive”. Further, the Potency in test [3] was 16.6 µM (active); in test [8], 18.7 µM (active).

On to `CC(=O)Nc1cccc(-n2c(=O)n(C3CC3)c(=O)c3c(Nc4ccc(I)cc4F)n(C)c(=O)c(C)c32)c1`, for which the Potency in test [1] was 0.0033 µM (active); in [2] it was 8.33 µM (active); in test [5], 5.9 µM (active); in test [4], 0.0132 µM (active); in test [8] it was 0.296 µM (active). The Potency entry in test [6] and in test [7] was “inactive” each time.

In the case of `CCCCCOC(=O)Nc1nc(=O)n([C@@H]2O[C@H](C)[C@@H](O)C2O)cc1F` (stereo partly drawn), the Potency result in test [1], in test [3], in [2], in test [5], in test [6] and in test [4] was “inactive” in each case. For the same compound, in test [8], the Potency entry was “inactive”.

Turning to `CON(C)C(=O)N1N=C(c2cc(F)ccc2F)S[C@]1(CCCN)c1ccccc1`, the Potency result in test [9], in test [10], in test [3], in [2], in [6] and in test [4] was “inactive” throughout. The Potency entry in test [7] was “inactive”.

For the compound `C[C@@H](NC(=O)c1ncnc(N)c1Cl)c1ncc(C(=O)Nc2cc(C(F)(F)F)c(Cl)cn2)s1`, the Potency was 16.6 µM (active) in [9]; 18.7 µM (active) in test [10]; 16.6 µM (active) in [2]; 4.18 µM (active) in [6]; 7.43 µM (active) in [4]; 9.35 µM (active) in test [7].

As for `C[C@@]1(C(=O)Nc2ccc(F)nc2)CCCN1c1nc(Nc2cc(C3CC3)[nH]n2)c2cccn2n1`, the Potency in test [9] is 0.0469 µM (active); in test [10], 0.0166 µM (active); in [2], 0.0296 µM (active); in [4], 0.0743 µM (active); in [7] it was 0.118 µM (active); in [8], 1.66 µM (active).

In the case of `COc1cccc(OC)c1-c1cc(C(=O)NC2(C(=O)O)C3CC4CC(C3)CC2C4)nn1-c1ccnc2cc(Cl)ccc12` (stereo not drawn), the Potency in [9] is 16.6 µM (active). Moreover, the Potency result in [10], in [3], in [2], in test [7] and in test [8] was “inactive” each time.

On to `CC(C)C[C@H](NC(=O)c1cc2ccccc2s1)C(=O)N1CCN(C(=O)[C@H](CO)NS(=O)(=O)c2ccc(Cl)cc2Cl)CC1`, for which the Potency in test [9] was 23.5 µM (active); in test [10], 18.7 µM (active); in test [3] it was 26.4 µM (active); in test [2], 23.5 µM (active); in test [4], 23.5 µM (active); in test [7], 20.9 µM (active). In test [8], the Potency is 20.9 µM (active).

For the compound `CCN1C[C@H](C)n2c(c(O)c3c(=O)n(Cc4ccc(F)c(Cl)c4)nc(C(=O)NC)c32)C1=O`, the Potency result in test [9], in test [2], in test [5], in test [6] and in test [8] was “inactive” throughout. For the same compound, the Potency in [10] was 3.32 µM (active).

`NC(N)=Nc1nc(CSCCC(N)=NS(N)(=O)=O)cs1`: the Potency in test [9] was 9.35 µM (active); in test [10] it was 23.5 µM (active); in test [4], 10.5 µM (active); in [7], 29.6 µM (active); in test [8], 16.6 µM (active). In addition, the Potency entry in test [2] and in test [6] was “inactive” in each case.

As for `COc1cc2c(cc1OC)CC(=O)N(CCCN(C)C[C@H]1Cc3cc(OC)c(OC)cc31)CC2`, the Potency in test [9] was 16.6 µM (active); in test [10], 11.8 µM (active); in test [7], 16.6 µM (active). For the same compound, the Potency result in [2] and in [4] was “inactive” in each case.
